From the supplement of paper PMC10849652
Of roughly 8,800 targets only a part is listed; those with a hit were picked by preference. About 0.5% of all pairs of compound and target were hits.

Key:
Assay in all cases: log2 fold change, soluble protein after heating vs DMSO (PISA); higher = thermal stabilisation; K562 lysate, 10 uM; active = over 0.2 and 3.5 SD of the protein, either way, in both replicates (recomputed)
nilotinib = compound: Cc1cn(-c2cc(NC(=O)c3ccc(C)c(Nc4nccc(-c5cccnc5)n4)c3)cc(C(F)(F)F)c2)cn1 [nilotinib]
Procedure, shortened: (§1)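 Thermal stability, expressed as log-two fold change relative to solvent controls, is given from duplicates. Crude K562 extract in PBS pH 7.4 with 1 mM MgCl2, at 1 mg/mL protein, was treated with 10 μM compound for 30 min and heated in aliquots for 3 min across 48°C-58°C. After pooling, adjustment to 0.5% NP-40 at 4°C and centrifugation at 21,000xg for 90 min, supernatant protein was measured by TMTpro 16plex LC-MS/MS with channel sums equalised.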

[1] = compound: Cc1nc(Nc2n[nH]c3c2CN(C(=O)N[C@H](CN(C)C)c2ccccc2)C3(C)C)c2sccc2n1
Procedure, shortened: as §1

[2] = compound: Cc1ncc(-c2ccnc(Nc3ccc(S(C)(=O)=O)cc3)n2)n1C(C)C
Procedure, shortened: as §1

quisinostat = compound: Cn1cc(CNCC2CCN(c3ncc(C(=O)NO)cn3)CC2)c2ccccc21 [quisinostat]
Procedure, shortened: as §1

tipifarnib = compound: Cn1cncc1[C@@](N)(c1ccc(Cl)cc1)c1ccc2c(c1)c(-c1cccc(Cl)c1)cc(=O)n2C [tipifarnib]
Procedure, shortened: as §1

[3] = compound: NC(=O)Nc1cc(-c2cccc(F)c2)sc1C(=O)N[C@H]1CCCNC1
Procedure, shortened: as §1

[4] = compound: O=C1NC(=O)C(c2cnc3ccccn23)=C1c1cn2c3c(cc(F)cc13)CN(C(=O)N1CCCCC1)CC2
Procedure, shortened: as §1

[5] = compound: NC(=O)c1cnc(N[C@@H]2CCCC[C@@H]2N)nc1Nc1cccc(-n2nccn2)c1
Procedure, shortened: as §1

[6] = compound: NCC(=O)Nc1ccc(-n2nc(C(F)(F)F)cc2-c2ccc3c(ccc4ccccc43)c2)cc1
Procedure, shortened: as §1

entospletinib = compound: c1cn2cc(-c3ccc4cn[nH]c4c3)nc(Nc3ccc(N4CCOCC4)cc3)c2n1 [entospletinib]
Procedure, shortened: as §1

dasatinib = compound: Cc1nc(Nc2ncc(C(=O)Nc3c(C)cccc3Cl)s2)cc(N2CCN(CCO)CC2)n1 [dasatinib]
Procedure, shortened: as §1

[7] = compound: Cn1cc(-c2ccc3c(c2)CCN3C(=O)Cc2cccc(C(F)(F)F)c2)c2c(N)ncnc21
Procedure, shortened: as §1

[8] = compound: NC1(c2ccc(-c3nc4ccn5c(=O)[nH]nc5c4cc3-c3ccccc3)cc2)CCC1
Procedure, shortened: as §1

vorinostat = compound: O=C(CCCCCCC(=O)Nc1ccccc1)NO [vorinostat]
Procedure, shortened: as §1

silmitasertib = compound: O=C(O)c1ccc2c(c1)nc(Nc1cccc(Cl)c1)c1ccncc12 [silmitasertib]
Procedure, shortened: as §1

Measured: log2 fold change

UBAP2L isoform 1 (UniProt Q14157)
Sequence of UniProt Q14157 (Q14157 whole entry, looked up): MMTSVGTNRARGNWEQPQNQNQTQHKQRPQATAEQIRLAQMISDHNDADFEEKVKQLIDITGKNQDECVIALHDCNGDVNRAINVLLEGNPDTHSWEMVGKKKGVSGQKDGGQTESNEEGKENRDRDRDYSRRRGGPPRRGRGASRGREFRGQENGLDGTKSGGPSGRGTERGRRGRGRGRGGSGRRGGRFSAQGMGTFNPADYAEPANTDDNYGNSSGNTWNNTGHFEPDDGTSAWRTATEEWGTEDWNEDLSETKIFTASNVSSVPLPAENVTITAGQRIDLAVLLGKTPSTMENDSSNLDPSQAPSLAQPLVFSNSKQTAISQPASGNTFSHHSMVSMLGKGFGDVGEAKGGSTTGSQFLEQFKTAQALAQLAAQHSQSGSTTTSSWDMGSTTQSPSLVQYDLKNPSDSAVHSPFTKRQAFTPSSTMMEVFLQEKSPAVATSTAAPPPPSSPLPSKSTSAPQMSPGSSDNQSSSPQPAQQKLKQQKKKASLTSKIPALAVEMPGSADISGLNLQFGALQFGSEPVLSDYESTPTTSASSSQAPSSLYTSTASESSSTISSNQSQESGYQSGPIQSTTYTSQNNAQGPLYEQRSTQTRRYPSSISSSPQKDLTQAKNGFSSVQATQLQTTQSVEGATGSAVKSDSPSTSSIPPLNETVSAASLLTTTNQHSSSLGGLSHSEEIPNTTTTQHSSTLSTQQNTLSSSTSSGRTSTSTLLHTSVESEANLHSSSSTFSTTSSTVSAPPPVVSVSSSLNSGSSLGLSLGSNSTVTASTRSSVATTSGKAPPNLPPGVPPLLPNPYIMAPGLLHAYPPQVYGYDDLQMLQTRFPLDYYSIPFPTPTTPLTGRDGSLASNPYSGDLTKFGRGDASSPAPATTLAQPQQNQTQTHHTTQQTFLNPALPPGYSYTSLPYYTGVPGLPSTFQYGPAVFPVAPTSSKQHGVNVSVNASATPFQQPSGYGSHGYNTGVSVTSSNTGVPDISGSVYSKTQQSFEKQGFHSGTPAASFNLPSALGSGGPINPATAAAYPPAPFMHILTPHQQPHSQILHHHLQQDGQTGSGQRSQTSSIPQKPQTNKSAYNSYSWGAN
inactive: nilotinib -0.03 | [1] -0.081 | [2] 0.09 | quisinostat 0.613 | tipifarnib -0.067 | [3] 0.081 | [4] 0.088

TEC (UniProt P42680)
Sequence of UniProt P42680 (P42680 whole entry, looked up): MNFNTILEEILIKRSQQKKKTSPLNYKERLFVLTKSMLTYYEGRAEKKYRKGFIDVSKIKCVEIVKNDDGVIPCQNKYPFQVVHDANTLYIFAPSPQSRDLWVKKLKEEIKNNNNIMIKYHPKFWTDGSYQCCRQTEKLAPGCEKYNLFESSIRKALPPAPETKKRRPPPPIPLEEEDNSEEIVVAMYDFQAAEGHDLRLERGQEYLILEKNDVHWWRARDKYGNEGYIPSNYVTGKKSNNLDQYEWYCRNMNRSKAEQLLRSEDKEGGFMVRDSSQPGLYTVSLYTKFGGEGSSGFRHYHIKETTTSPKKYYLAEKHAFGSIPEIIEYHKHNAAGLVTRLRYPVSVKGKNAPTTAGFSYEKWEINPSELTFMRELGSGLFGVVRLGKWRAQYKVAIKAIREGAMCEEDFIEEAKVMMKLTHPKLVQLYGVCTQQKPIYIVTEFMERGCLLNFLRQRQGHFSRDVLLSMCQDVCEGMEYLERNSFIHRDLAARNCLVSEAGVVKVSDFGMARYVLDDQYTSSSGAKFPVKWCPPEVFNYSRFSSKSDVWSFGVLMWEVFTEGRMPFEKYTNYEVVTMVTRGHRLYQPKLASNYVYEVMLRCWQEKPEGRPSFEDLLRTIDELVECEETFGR
inactive: nilotinib -0.047 | [1] 0.099 | [2] 0.019 | tipifarnib 0.116 | [5] -0.039 | entospletinib 0.037
active: [6] -1.05

TCF20 (UniProt Q9UGU0)
inactive: dasatinib 0.001 | [7] -0.057 | quisinostat 0.193 | [3] -0.006 | [5] 0.11 | [8] 0.068 | vorinostat -0.067 | silmitasertib 0.054 | [4] -0.056

TFAP4 (UniProt Q01664)
Sequence of UniProt Q01664 (Q01664 whole entry, looked up): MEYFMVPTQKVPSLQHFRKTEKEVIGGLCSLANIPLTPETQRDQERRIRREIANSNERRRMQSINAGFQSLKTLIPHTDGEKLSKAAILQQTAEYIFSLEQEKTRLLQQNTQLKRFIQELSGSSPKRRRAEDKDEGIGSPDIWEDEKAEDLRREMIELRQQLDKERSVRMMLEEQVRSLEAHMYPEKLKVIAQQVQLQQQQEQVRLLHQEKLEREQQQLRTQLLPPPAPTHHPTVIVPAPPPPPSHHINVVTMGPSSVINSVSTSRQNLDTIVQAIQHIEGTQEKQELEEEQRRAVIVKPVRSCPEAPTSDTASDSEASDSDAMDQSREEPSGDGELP
inactive: nilotinib 0.18 | [1] 0.155 | [2] 0 | quisinostat 0.006 | tipifarnib -0.066 | [3] -0.036 | [5] -0.218 | [8] -0.001 | [6] 0.005 | vorinostat 0.051 | silmitasertib -0.196 | [4] 0.01 | entospletinib -0.086

TTLL12 (UniProt V9GY16)
inactive: quisinostat -0.436 | [3] -0.021 | [8] 0.039 | [6] 0.115 | vorinostat 0.076 | silmitasertib -0.298 | [4] 0.035 | entospletinib 0.103

UCHL5 (UniProt Q5LJA9)
active: vorinostat -0.361
inactive: dasatinib -0.214 | [7] -0.075 | quisinostat -0.186 | [3] -0.024 | [5] 0.009 | [8] 0.006 | [6] -0.017 | silmitasertib 0.004 | [4] -0.086 | entospletinib -0.011

TMEM132A isoform 2 (UniProt Q24JP5)
inactive: quisinostat -0.022 | [3] 0.087 | [5] 0.724 | [8] -0.014 | vorinostat -0.156 | silmitasertib 0.351 | [4] 0.227 | entospletinib -0.089

THAP9 (UniProt Q9H5L6)
Sequence of UniProt Q9H5L6 (Q9H5L6 whole entry, looked up): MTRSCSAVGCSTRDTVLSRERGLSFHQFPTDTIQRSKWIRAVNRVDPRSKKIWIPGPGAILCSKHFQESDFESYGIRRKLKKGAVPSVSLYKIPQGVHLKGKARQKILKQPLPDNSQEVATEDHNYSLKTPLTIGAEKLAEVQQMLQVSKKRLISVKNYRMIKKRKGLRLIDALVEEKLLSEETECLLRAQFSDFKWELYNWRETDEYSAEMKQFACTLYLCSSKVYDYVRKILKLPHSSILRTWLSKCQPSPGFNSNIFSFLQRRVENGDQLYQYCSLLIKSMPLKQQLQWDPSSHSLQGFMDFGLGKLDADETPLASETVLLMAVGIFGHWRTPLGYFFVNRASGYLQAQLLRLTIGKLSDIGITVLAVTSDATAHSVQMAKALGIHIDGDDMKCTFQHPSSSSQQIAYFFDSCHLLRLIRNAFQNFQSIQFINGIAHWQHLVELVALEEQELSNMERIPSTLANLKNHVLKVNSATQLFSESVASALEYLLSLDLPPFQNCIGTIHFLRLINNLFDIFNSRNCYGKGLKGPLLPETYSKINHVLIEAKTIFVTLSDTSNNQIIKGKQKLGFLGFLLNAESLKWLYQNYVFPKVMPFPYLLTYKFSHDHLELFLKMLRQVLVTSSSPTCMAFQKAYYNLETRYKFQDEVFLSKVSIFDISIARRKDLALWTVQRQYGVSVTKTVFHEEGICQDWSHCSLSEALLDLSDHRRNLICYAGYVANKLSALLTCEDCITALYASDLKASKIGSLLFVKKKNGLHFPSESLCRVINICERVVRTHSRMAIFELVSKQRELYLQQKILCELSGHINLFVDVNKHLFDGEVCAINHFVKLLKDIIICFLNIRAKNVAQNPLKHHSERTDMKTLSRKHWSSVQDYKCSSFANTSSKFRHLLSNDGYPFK
inactive: dasatinib 0.025 | [7] -0.032 | quisinostat -0.455 | [3] 0.07 | [5] 0.179 | [6] 0.207 | [4] 0.09 | entospletinib 0.059

TFPT (UniProt P0C1Z6)
Sequence of UniProt P0C1Z6 (P0C1Z6 whole entry, looked up): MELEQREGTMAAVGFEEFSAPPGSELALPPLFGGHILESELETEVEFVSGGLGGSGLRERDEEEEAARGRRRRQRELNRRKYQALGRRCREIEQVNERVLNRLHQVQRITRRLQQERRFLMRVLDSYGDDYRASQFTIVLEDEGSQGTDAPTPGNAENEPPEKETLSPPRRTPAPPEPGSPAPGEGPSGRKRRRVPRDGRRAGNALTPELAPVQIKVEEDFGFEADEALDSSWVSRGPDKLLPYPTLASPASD
inactive: dasatinib 0.009 | [7] 0.006 | [5] 0.023 | [8] -0.002 | vorinostat 0.289 | silmitasertib -0.18

UBN1 (UniProt Q9NPG3)
inactive: dasatinib 0.208 | [7] 0.055 | quisinostat 0.114 | [3] -0.053 | [5] 0.001 | [6] 0.048 | [4] -0.463 | entospletinib -0.034

UBAP2L (UniProt F8W726)
inactive: quisinostat 0.11 | [3] 0.043 | [5] 0.099 | [6] 0.062 | [4] 0.021

TENM4 (UniProt Q6N022)
inactive: quisinostat -0.13 | [3] 0.033 | [5] -0.081 | [4] 0.143

TMEM167B (UniProt Q9NRX6)
Sequence of UniProt Q9NRX6 (Q9NRX6 whole entry, looked up): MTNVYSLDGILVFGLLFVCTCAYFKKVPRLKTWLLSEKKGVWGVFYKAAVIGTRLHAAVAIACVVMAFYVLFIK
inactive: nilotinib 0.006 | [1] 0.031 | [2] 0.014 | quisinostat -0.016 | tipifarnib -0.013 | [3] 0.027 | [5] 0.005 | [8] -0.019 | [6] 0.019 | vorinostat 0 | silmitasertib 0.009 | [4] -0.033 | entospletinib 0.031

TCF3 isoform 2 (UniProt P15923)
inactive: quisinostat -0.05 | [3] -0.005 | [8] -0.068 | vorinostat -0.196 | silmitasertib -0.056 | [4] 0.043

TM2D3 (UniProt Q9BRN9)
Sequence of UniProt Q9BRN9 (Q9BRN9 whole entry, looked up): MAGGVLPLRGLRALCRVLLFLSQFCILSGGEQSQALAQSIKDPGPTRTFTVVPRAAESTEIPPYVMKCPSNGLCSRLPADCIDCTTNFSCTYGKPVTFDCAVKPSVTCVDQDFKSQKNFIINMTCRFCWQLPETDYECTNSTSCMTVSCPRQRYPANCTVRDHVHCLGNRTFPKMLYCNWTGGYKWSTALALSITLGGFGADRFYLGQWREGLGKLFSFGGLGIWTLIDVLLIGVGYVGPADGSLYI
inactive: [8] -0.09 | vorinostat 0.096 | silmitasertib 0.339 | entospletinib -0.184

UCP2 (UniProt P55851)
inactive: nilotinib 0.144 | [1] -0.186 | [2] -0.137 | quisinostat -0.022 | tipifarnib 0.142 | [3] 0.059 | [6] -0.12 | [4] 0.035

TMPO isoform 2 (UniProt P42167)
inactive: dasatinib -0.042 | [7] -0.072 | [6] -0.066 | entospletinib 0.032

TRPM4 (UniProt Q8TD43)
Sequence of UniProt Q8TD43 (Q8TD43 whole entry, looked up): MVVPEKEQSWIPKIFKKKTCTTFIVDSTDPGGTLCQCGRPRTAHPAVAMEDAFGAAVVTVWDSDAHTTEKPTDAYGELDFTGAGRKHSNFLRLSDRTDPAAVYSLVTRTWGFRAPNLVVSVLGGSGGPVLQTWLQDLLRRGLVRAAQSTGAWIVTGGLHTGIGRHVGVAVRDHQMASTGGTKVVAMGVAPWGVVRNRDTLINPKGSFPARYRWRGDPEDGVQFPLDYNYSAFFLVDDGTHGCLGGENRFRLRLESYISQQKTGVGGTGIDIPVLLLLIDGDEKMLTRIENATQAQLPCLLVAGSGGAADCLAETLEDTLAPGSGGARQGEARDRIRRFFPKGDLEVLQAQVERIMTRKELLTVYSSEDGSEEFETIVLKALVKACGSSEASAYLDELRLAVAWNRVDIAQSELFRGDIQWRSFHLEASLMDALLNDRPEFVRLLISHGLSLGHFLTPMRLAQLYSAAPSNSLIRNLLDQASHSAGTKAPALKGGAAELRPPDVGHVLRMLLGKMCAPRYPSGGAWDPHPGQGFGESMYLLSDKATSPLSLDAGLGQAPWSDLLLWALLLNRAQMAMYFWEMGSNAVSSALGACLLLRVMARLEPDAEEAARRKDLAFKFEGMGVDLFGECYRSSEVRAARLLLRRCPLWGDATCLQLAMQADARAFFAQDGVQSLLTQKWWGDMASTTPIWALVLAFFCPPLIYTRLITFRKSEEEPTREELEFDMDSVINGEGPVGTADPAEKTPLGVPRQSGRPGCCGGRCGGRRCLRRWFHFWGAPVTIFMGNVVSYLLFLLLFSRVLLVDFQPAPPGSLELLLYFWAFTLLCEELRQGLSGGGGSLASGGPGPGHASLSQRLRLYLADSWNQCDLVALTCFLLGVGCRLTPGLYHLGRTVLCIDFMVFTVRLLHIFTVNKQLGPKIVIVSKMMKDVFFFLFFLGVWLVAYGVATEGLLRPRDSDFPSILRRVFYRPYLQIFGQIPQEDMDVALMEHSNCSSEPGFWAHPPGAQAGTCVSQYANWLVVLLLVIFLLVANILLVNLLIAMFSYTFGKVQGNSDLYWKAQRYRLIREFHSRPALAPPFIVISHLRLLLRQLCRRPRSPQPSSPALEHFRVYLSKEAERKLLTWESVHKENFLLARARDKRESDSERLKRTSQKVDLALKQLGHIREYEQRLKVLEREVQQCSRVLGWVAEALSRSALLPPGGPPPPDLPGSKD
inactive: dasatinib -0.02 | [7] -0.099 | quisinostat -0.01 | [3] 0.111 | [8] 0.089 | vorinostat 0.161 | silmitasertib -0.091 | [4] -0.078
